# In the supplement of paper PMC10338343:
# ± gives the standard deviation. In all, about 6,600 sequences were measured (“pre-steady-state target cleavage rate”: median about 0.07, highest 2% from about 0.72 on). This excerpt belongs to a sample that is enriched for the highest values.
# Test system: MIWI (PIWIL1) piRISC loaded with Kctd7 piRNA (30 nt)
# Experiment: pre-steady-state target cleavage rate (min^-1); MIWI and MILI are mouse PIWI proteins and EfPiwi is from a freshwater sponge; tags in brackets are library labels; higher = faster piRNA-guided slicing of the target
# Conditions: guide: Kctd7 piRNA 5'p-UGUUAAUCUCUCAGAGAAGGUGACAGUGAU; auxiliary factor: 500 nM mouse GTSF1
# Procedure: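 Cleave-'n-Seq: a library of target RNAs (target site embedded in constant flanks, ACAGCATTCCGCGTTAGTGATATCCG... 5' flank; DNA-blocked outside the site) at 0.1 nM was incubated with 1 nM active mouse MILI or MIWI piRISC (synthetic 5'-monophosphorylated piRNA guide) with or without 500 nM mouse GTSF1 at 33 °C for 1 min to 16 h. Uncleaved targets were sequenced and normalised to non-target controls, and the pooled three trials were fitted to a burst-and-steady-state model to give the pre-steady-state cleavage rate (min^-1; k3 is constrained to at most 1e-4). Sequence is the target site only; target names encode pairing extent (gX:gY) and contiguous / 1-mismatch / 2-mismatch / bulge geometry. Fits with R² ≤ 0 are excluded.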
row,Sequence,pre-steady-state target cleavage rate
1,UACACUGUCACCUUCUCUGAGGGAUUAACA,0.611 ± 0.033
2,AUCACUGUCACCUUCUCUCUGAGAUUAACA,0.0402 ± 0.0095
3,AUCACUGUCACCUUCUCUGAGAGAUUUUGA,0.0948 ± 0.023
4,AUCACUGAGACCUUCUCUGAGAGAUAUUGA,0.0157 ± 0.0047
5,UACACUCUCACCUUCUCUGAGAGAUUAACA,0.444 ± 0.031
6,UUCACUGUCUCCUUCUCUGAGAGAUUAUCA,0.231 ± 0.035
7,UAGUGUGUCACCUACUCUCAGAGAUUAACA,0.0454 ± 0.009
8,UAGUGUGUCACCUUGUCUGAGAGAUUUUGA,0.00982 ± 0.0057
9,UAGACUUCACCUUCUCUGAGAGAUUAACA,0.576 ± 0.04
10,UACGACUGUCACCUUCUCUGAGAGAUUAACA,0.746 ± 0.07
11,UUCAGACUCACCUUCUCUGAGAGAUUAACA,0.472 ± 0.035
12,UAGUGACUCACGAUCUCUGAGAGAUUAACA,0.00958 ± 0.0018
13,AUCACUGUCACCUUCAUCUGAGAGAUUAACA,0.275 ± 0.053
14,UAGUCUGUCACCUUCUCUGAGAGAUAUUCA,0.211 ± 0.045
15,UACUCUGUCACCUUCUCUGAGAGUUUAACA,0.781 ± 0.098
16,UAGACUGUCACCUUCUCUGAGGAUUAACA,0.00433 ± 0.0033
17,AUCACUGUCACCUGUCUCUGAGAGAUUAACA,0.651 ± 0.038
18,UACACUGAGACCUUCUCUGAGAGAUAUUGA,0.0195 ± 0.0074
19,UACACUGUCACCUUCUGAGAGAGAUUUUGA,0.0616 ± 0.019
20,UACACUGUCACAUUCUCUGAGAGAUUAACA,0.676 ± 0.036
21,AUCACUGUCACUUUCUCUGAGAGAUUAACA,0.794 ± 0.04
22,UAGACUGUCACGCUUCUCUGAGAGAUUAACA,0.563 ± 0.029
23,UAGACUGUCACCUGCUCUGAGAGAUUAACA,0.77 ± 0.043
24,UACACUGUCAACCUUCUCUGAGAGAUUAACA,0.193 ± 0.016

row,Sequence,pre-steady-state target cleavage rate
1,UACACAGUCACCAUCUCUGAGAGAUUAACA,0.833 ± 0.045
2,UAGUGACUCACCAAGUCUGAGAGAUAUUGA,< 0.0001
3,UAGUCUGUCACCUUCUGUCAGAGAUUAACA,0.01 ± 0.0034
4,UGCACUGUCACCUUCUCUGAGAGAUUAACA,0.726 ± 0.039
5,UACUCUGUCACCUUCUCUGAGAGAUUUUGA,0.0843 ± 0.017
6,UUCACUGUCACCUUCUCUCUGAGAUUAACA,0.0263 ± 0.0076
7,UACACGUGUCACCUUCUCUGAGAGAUUAACA,0.563 ± 0.026
8,UUCACUGUCUGCUUCUCUGAGAGAUUAACA,0.639 ± 0.038
9,UUCACUGACACCUUCUCUGAGAGUUUAACA,0.591 ± 0.11
10,AUGACUGUCACCUUCUCUGUGAGAUUAACA,0.278 ± 0.013
11,UAGUGACAGACCUUCACUGAGAGUUUAACA,0.0305 ± 0.011
12,UAGUGACACACCUUCACUGAGAGAUAAACA,0.112 ± 0.022
13,UAGUGACUCACGUUCUCUGAGAGUUUAACA,0.0255 ± 0.006
14,UAGACUGUACCUUCUCUGAGAGAUUAACA,0.572 ± 0.044
15,AUCACUGUCACCAUCUCUGAGAGAUAAACA,0.31 ± 0.03
16,AUCACUGUCACCUUCACUGAGUGAUUAACA,0.0332 ± 0.007
17,UAGUGAGUCACCUACUCUGAGAGAUUAAGA,0.13 ± 0.021
18,AUCAGCUGUCACCUUCUCUGAGAGAUUAACA,0.792 ± 0.043
19,UAGACUGUCACACUUCUCUGAGAGAUUAACA,0.607 ± 0.04
20,AUCACGUGUCACCUUCUCUGAGAGAUUAACA,0.63 ± 0.03
21,UACACUGUCACCUCUCUCUGAGAGAUUAACA,0.425 ± 0.029
22,UUCACUGUCACCAUCUCUGAGAGAUUAACA,0.738 ± 0.029
23,UAGUGAGUCAGCCUUCUCUGAGAGAUUAACA,0.176 ± 0.02
24,AUCACUCGUCACCUUCUCUGAGAGAUUAACA,0.747 ± 0.043

row,Sequence,pre-steady-state target cleavage rate
1,UAGUCUGACACCUUGUCUGAGAGAUUAACA,0.164 ± 0.022
2,UUGACUGUCACCUUCUCUGAGACAUUAACA,0.0684 ± 0.0093
3,AUGACUGUCACCUUCUCUGAGAGAUUAACA,0.771 ± 0.037
4,UAGACUGUCACCUUCUCUGAGAGCAUUAACA,0.38 ± 0.025
5,AUCACUGUCACCAUUCUCUGAGAGAUUAACA,0.741 ± 0.036
6,UUCACUCAGACCUUCUCUGAGAGAUUAUGA,0.0052 ± 0.0036
7,UAGACUGUCAACUUCUCUGAGAGAUUAACA,0.726 ± 0.049
8,UAGACAGUCACCUUCUCUGAGAGAUUAUCA,0.252 ± 0.029
9,UAGACUGUCACCUUGUCUGAGAGAUUUUGA,0.234 ± 0.066
10,AUCUGUGUCACCUUCUCUGAGAGAUUAACA,0.417 ± 0.025
11,UUCACUGUCACCUGCUCUGAGAGAUUAACA,0.645 ± 0.031
12,UAGACUGUCACUCUUCUCUGAGAGAUUAACA,0.457 ± 0.032
13,UAGUGACUCACCUUCUCUGACAGAUUAACA,0.393 ± 0.048
14,UACACUGUCACUUCUCUGAGAGAUUAACA,0.577 ± 0.038
15,UUCACUGUCACCUUCUCUGUGAGAUUAUCA,0.106 ± 0.025
16,UAGACUGUUCACCUUCUCUGAGAGAUUAACA,0.771 ± 0.043
17,UAGUGACAGACCUUCUCUGAGAUAUUAACA,0.0437 ± 0.011
18,UAGUGUGUCACCUUCUCUGAAGAGAUUAACA,0.00762 ± 0.0051
19,UAGUCUGUCACCUUCUCUGAGAGAUAAUGA,0.0204 ± 0.0082
20,UAGUGACAGUGUUUCUCUGAGAGAUUAACA,0.00493 ± 0.0019
21,UUCACUGUCACCUUGCUCUGAGAGAUUAACA,0.747 ± 0.11
22,UUCACUGUCUCGUUCUCUGAGAGAUUAACA,0.631 ± 0.035
23,AUGACUGUCACCUACUCUGAGAGAUUAACA,0.736 ± 0.042
24,UAGACUGUCACCUUCUCUCAGAGUUUAACA,0.0473 ± 0.0063
